# Measurements taken from the antibiotic and cytotoxicity screens of Wong et al. (2023).
# The whole screen tested about 39,000 compounds, of which about 1,500 (3.8%) were called active. Only a selection was taken, and actives are over-represented in it overall.
# System: HSkMC (human skeletal muscle cells)
# Experiment: cytotoxicity call (relative viability < 0.9)
# Conditions: 10 µM
row,SMILES,cytotoxicity call
1,COc1ccc(NC(=O)Nc2cccc3c2O[C@@H](CN(C)Cc2ccc(Cl)c(Cl)c2)[C@H](C)CN([C@H](C)CO)C3=O)cc1,inactive
2,C[C@H](CO)N1C[C@H](C)[C@@H](CN(C)C(=O)Nc2ccccc2)Oc2ccc(NC(=O)Nc3ccc(C(F)(F)F)cc3)cc2C1=O,inactive
3,C[C@@H]1CN([C@H](C)CO)C(=O)c2cccc(NC(=O)CCCCCC(=O)Nc3ccccc3N)c2O[C@H]1CN(C)Cc1ccccc1,inactive
4,C[C@H](CO)N1C[C@H](C)[C@H](CN(C)Cc2ccc(Oc3ccccc3)cc2)Oc2ccc(NC(=O)Nc3ccc(C(F)(F)F)cc3)cc2C1=O,active
5,CN(C)c1ccc2c(=O)[nH][nH]c(=O)c2c1,inactive
6,COc1ccc(S(=O)(=O)Nc2ccc3c(c2)CC(=O)N([C@H](C)CO)C[C@@H](C)[C@H](CN(C)Cc2ccc(Oc4ccccc4)cc2)O3)cc1,active
7,C[C@@H]1CN([C@@H](C)CO)C(=O)c2cc(NC(=O)Nc3cccc4ccccc34)ccc2O[C@@H](C)CCCCO[C@@H]1CN(C)Cc1ccccc1,active
8,C[C@H](CO)N1C[C@H](C)[C@H](CN(C)Cc2ccc(Cl)c(Cl)c2)Oc2ccc(NS(=O)(=O)c3ccc(F)cc3)cc2CC1=O,inactive
9,C[C@@H]1CN([C@@H](C)CO)S(=O)(=O)c2ccc(-c3cccnc3)cc2O[C@H]1CN(C)CC1CCOCC1,inactive
10,C=CCC[C@@H](Cc1ccc(F)cc1)C(=O)OC[C@@H](Cc1c[nH]c2ccccc12)NC(=O)[C@H](CC=C)CC(=O)N[C@@H](CO)Cc1ccccc1,inactive
11,C[C@@H]1CN([C@H](C)CO)C(=O)c2cccc(NC(=O)Nc3ccc(C(F)(F)F)cc3)c2O[C@@H]1CN(C)C(=O)Nc1ccc(F)cc1,inactive
12,C[C@@H]1CN([C@H](C)CO)C(=O)c2cc(NC(=O)Nc3cccc4ccccc34)ccc2O[C@H]1CN(C)Cc1ccc(C(F)(F)F)cc1,inactive
13,C[C@@H]1CN([C@H](C)CO)C(=O)c2cc(NS(=O)(=O)c3ccc(Cl)cc3)ccc2O[C@@H]1CN(C)Cc1ccc(-c2ccccc2)cc1,active
14,C[C@H]1CN([C@@H](C)CO)C(=O)Cc2cc(NC(=O)Nc3ccc4c(c3)OCO4)ccc2O[C@@H]1CN(C)Cc1ccc(C(F)(F)F)cc1,inactive
15,C[C@@H]1CN([C@@H](C)CO)C(=O)Cc2cc(NC(=O)Nc3ccc(F)cc3)ccc2O[C@H]1CN(C)C(=O)Nc1ccc(C(F)(F)F)cc1,inactive
16,c1ccc2c(c1)[nH]c1ncccc12,inactive
17,C[C@@H]1CCCCO[C@@H](CN(C)CC2CC2)[C@H](C)CN([C@H](C)CO)C(=O)c2cc(NC(=O)Nc3cccc4ccccc34)ccc2O1,inactive
18,C=CCOC(=O)[C@H]1[C@@H]2C(=O)O[C@@H](c3ccccc3)[C@@H](c3ccccc3)N2[C@@H](c2ccc(OCCOC(=O)[C@H]3C[C@H]4C(=O)N5CCC[C@H]5C(=O)N4[C@H]3c3cccc(OCCO)c3)cc2)[C@]12C(=O)Nc1ccccc12,inactive
19,C[C@@H]1CN([C@@H](C)CO)C(=O)Cc2cc(NS(=O)(=O)c3ccc(Cl)cc3)ccc2O[C@@H]1CN(C)S(C)(=O)=O,inactive
20,C[C@@H]1CN([C@@H](C)CO)C(=O)c2cc(C#Cc3ccccc3F)cnc2O[C@@H]1CN(C)C(=O)Cc1cccnc1,inactive
21,COc1ccc(NC(=O)Nc2cccc3c2O[C@@H](CN(C)Cc2ccc(Oc4ccccc4)cc2)[C@H](C)CN([C@H](C)CO)C3=O)cc1,inactive
22,C[C@H]1CN([C@@H](C)CO)C(=O)c2cc(NS(=O)(=O)c3ccc(Cl)cc3)ccc2O[C@@H]1CN(C)Cc1ccc(-c2ccccc2)cc1,inactive
23,COc1ccc(NC(=O)Nc2ccc3c(c2)C(=O)N([C@@H](C)CO)C[C@@H](C)[C@H](CN(C)Cc2ccc(C(F)(F)F)cc2)O3)cc1,inactive

row,SMILES,cytotoxicity call
1,C[C@H]1CN([C@@H](C)CO)C(=O)c2cccc(NC(=O)Nc3cccc4ccccc34)c2O[C@@H]1CN(C)C(=O)Nc1ccc(C(F)(F)F)cc1,active
2,O=C(C[C@@H]1CC=CC[C@H](NC(=O)OCC2c3ccccc3-c3ccccc32)C(=O)O[C@H](c2ccccc2)CNC1=O)N[C@H](CO)Cc1ccccc1,active
3,COC(=O)CCCCCCC(=O)Nc1ccc([C@H]2O[C@@H](CSc3nc(-c4ccccc4)c(-c4ccccc4)o3)C[C@H](c3ccc([N+](=O)[O-])cc3)O2)cc1,inactive
4,C[C@@H]1CN([C@@H](C)CO)C(=O)Cc2cc(NC(=O)CCCCCC(=O)Nc3ccccc3N)ccc2O[C@H]1CN(C)Cc1ccc(-c2ccccc2)cc1,inactive
5,C[C@H](CO)N1C[C@H](C)[C@H](CN(C)Cc2ccc(Cl)c(Cl)c2)Oc2ccc(NC(=O)Cc3cn(C)c4ccccc34)cc2C1=O,active
6,C[C@@H]1CN([C@@H](C)CO)C(=O)c2cccc(NC(=O)c3ccc(-c4nccs4)cc3)c2O[C@@H]1CN(C)Cc1ccc(C(=O)O)cc1,inactive
7,C[C@@H]1CN([C@@H](C)CO)C(=O)c2cc(NC(=O)CCCN(C)C)ccc2O[C@H]1CN(C)Cc1ccc2c(c1)OCO2,inactive
8,COc1ccc(NC(=O)Nc2ccc3c(c2)C(=O)N([C@@H](C)CO)C[C@@H](C)[C@H](CN(C)S(=O)(=O)c2ccc(F)cc2)OCCCC[C@@H](C)O3)cc1,inactive
9,C[C@@H]1CCCCO[C@@H](CN(C)C(=O)Nc2ccc(C(F)(F)F)cc2)[C@@H](C)CN([C@H](C)CO)C(=O)c2cc(NC(=O)c3ccccc3)ccc2O1,inactive
10,C[C@@H]1CN([C@H](C)CO)C(=O)c2cc(NC(=O)Nc3ccc(F)cc3)ccc2O[C@@H](C)CCCCO[C@@H]1CN(C)C(=O)NC1CCCCC1,inactive
11,C[C@@H]1CN([C@@H](C)CO)C(=O)c2cccc(NC(=O)Nc3ccc4c(c3)OCO4)c2O[C@H]1CN(C)S(C)(=O)=O,inactive
12,COCC(=O)Nc1ccc2c(c1)OC[C@@H](C)N(C(=O)c1ccccc1F)C[C@@H](C)[C@@H](OC)CN(C)C2=O,inactive
13,COc1ccc2c3c(n(c2c1)C)[C@@H](CO)N(C[C@]13CN(C1)C(=O)C)C(=O)CN1CCOCC1,inactive
14,CC(=O)OC1CCC2(C)C(CC(OC(C)=O)C3(C)C2CCC2(C)C(c4ccoc4)OC(=O)C4OC423)C1(C)C (stereo not drawn) [3beta-ACETOXYDEOXODIHYDROGEDUNIN ],inactive
15,C[C@@H]1CN([C@H](C)CO)C(=O)c2cc(C#CC3(O)CCCC3)cnc2O[C@H]1CN(C)C(=O)Cc1ccccc1,inactive
16,C[C@@H]1CN([C@@H](C)CO)C(=O)Cc2cc(NC(=O)Nc3ccc4c(c3)OCO4)ccc2O[C@H]1CN(C)Cc1ccc(Cl)c(Cl)c1,inactive
17,NC[C@@H](CO)Cc1ccsc1,inactive
18,CCCn1c(=O)c(C#N)cn(C2CC2)c1=O,inactive
19,COc1ccc(NC(=O)N(C)C[C@@H]2Oc3c(NC(=O)Nc4ccc(C(F)(F)F)cc4)cccc3C(=O)N([C@H](C)CO)C[C@@H]2C)cc1,inactive
20,C[C@H]1CCCCO[C@@H](CN(C)S(=O)(=O)c2cn(C)cn2)[C@@H](C)CN([C@@H](C)CO)C(=O)c2cc(NC(=O)Nc3ccc(C(F)(F)F)cc3)ccc2O1,active
21,Cc1noc(C)c1S(=O)(=O)Nc1ccc2c(c1)C(=O)N([C@@H](C)CO)C[C@@H](C)[C@@H](CN(C)S(=O)(=O)c1cn(C)cn1)OCCCC[C@@H](C)O2,inactive
22,O=C(CN1CCOCC1)N[C@@H]1CC[C@@H](CCNC(=O)C2CCC2)O[C@@H]1CO,inactive
23,Cc1noc(C)c1NC(=O)N(C)C[C@H]1Oc2ccc(NS(=O)(=O)c3cccs3)cc2CC(=O)N([C@@H](C)CO)C[C@@H]1C,inactive

row,SMILES,cytotoxicity call
1,C[C@H](CO)N1C[C@H](C)[C@H](CN(C)Cc2ccc(Oc3ccccc3)cc2)Oc2ccc(NC(=O)NC3CCCCC3)cc2C1=O,inactive
2,C[C@@H]1CN([C@H](C)CO)C(=O)c2cc(NC(=O)Nc3ccc(C(F)(F)F)cc3)ccc2O[C@@H]1CN(C)C(=O)Nc1ccccc1,inactive
3,O=C(NO)c1cn(-c2cccc(C(=O)N3CCC4(CC3)C(=O)NCN4c3ccccc3)c2)nn1,active
4,C[C@@H]1CN([C@@H](C)CO)C(=O)c2cccc(NS(=O)(=O)c3cccs3)c2O[C@H]1CN(C)C(=O)Nc1cccc2ccccc12,inactive
5,CC(C)[Si]1(C(C)C)OCc2cc(-c3ccc(-c4ccc(Cl)c(Cl)c4)o3)nc(CCc3ccccc3)c21,inactive
6,CC(C)NC(=O)N1Cc2cc(C(=O)NC3Cc4ccccc4C3)nc(-c3cccc(-c4cccnc4)c3)c2[C@H]1CCO,active
7,COc1cccc(S(=O)(=O)Nc2ccc3c(c2)[C@H]2C[C@@H](CC(=O)NCCc4ccccc4)O[C@@H](CO)[C@H]2O3)c1,inactive
8,C[C@H](CO)N1C[C@H](C)[C@@H](CN(C)C(=O)c2cc(Cl)cc(Cl)c2)OCc2ccccc2-c2c(n(C)c3ccccc23)C1=O,active
9,CC[C@@H]1/C=C(\C)C[C@H](C)C[C@H](OC)[C@H]2O[C@@](O)(C(=O)C(=O)N3CCCC[C@H]3C(=O)O[C@H](/C(C)=C/[C@@H]3CC[C@H](Cl)[C@H](OC)C3)[C@H](C)[C@@H](O)CC1=O)[C@H](C)C[C@@H]2OC,inactive
10,CCc1cccc(NC(=O)O[C@H]2[C@H](OC(=O)Nc3ccccc3-c3ccccc3)[C@H](OC(=O)Nc3ccccc3-c3ccccc3)[C@@H](OC)O[C@@H]2CO)c1,inactive
11,CO[C@@H]1CN(C)C(=O)c2cc(NS(=O)(=O)c3ccccc3C)ccc2OC[C@H](C)N(S(C)(=O)=O)C[C@H]1C,inactive
12,C[C@H](CO)N1C[C@H](C)[C@H](CN(C)C(=O)Nc2ccc(C(F)(F)F)cc2)OCCCC[C@H](C)Oc2ccc(NS(=O)(=O)c3cn(C)cn3)cc2C1=O,inactive
13,C[C@@H]1CN([C@H](C)CO)C(=O)c2cc(NS(C)(=O)=O)ccc2O[C@@H](C)CCCCO[C@H]1CN(C)S(=O)(=O)c1cccs1,inactive
14,CO[C@H]1O[C@H](CO)[C@@H](OC(=O)Nc2cccc(F)c2)[C@H](OC(=O)Nc2ccccc2-c2ccccc2)[C@@H]1OC(=O)Nc1ccccc1-c1ccccc1,active
15,COc1ccc(S(=O)(=O)N(C)C[C@@H]2Oc3c(NC(=O)c4ccncc4)cccc3C(=O)N([C@H](C)CO)C[C@@H]2C)cc1,inactive
16,C[C@@H]1CN([C@@H](C)CO)C(=O)c2cc(NC(=O)Nc3ccc4c(c3)OCO4)ccc2O[C@H]1CN(C)Cc1ccc(C(F)(F)F)cc1,active
17,COc1ccc(S(=O)(=O)Nc2cccc3c2O[C@H](CN(C)S(=O)(=O)c2ccc(C)cc2)[C@@H](C)CN([C@H](C)CO)C3=O)cc1,inactive
18,C[C@@H]1CN([C@@H](C)CO)C(=O)c2cc(NC(=O)NC3CCCCC3)ccc2O[C@@H](C)CCCCO[C@H]1CN(C)Cc1ccc(Cl)c(Cl)c1,inactive
19,CC(=O)OC1C(=O)C2(C)C(O)CC3OCC3(OC(C)=O)C2C(OC(=O)c2ccccc2)C2(O)CC(OC(=O)C(O)C(NC(=O)c3ccccc3)c3ccccc3)C(C)=C1C2(C)C (configuration not stated),inactive
20,CC(C)NC(=O)N(C)C[C@@H]1Oc2ccc(NC(=O)Cc3ccccc3)cc2C(=O)N([C@@H](C)CO)C[C@@H]1C,inactive
21,COc1ccc(NC(=O)Nc2ccc3c(c2)C(=O)N([C@H](C)CO)C[C@H](C)[C@@H](CN(C)C(=O)Nc2c(C)noc2C)OCCCC[C@@H](C)O3)cc1,inactive
